An excerpt weighted towards active compounds, which were near 2.6% of everything screened.
PHOSPHO1 inh: PHOSPHO1 (human) inhibition; Q8TCT1; recombinant PHOSPHO1, absorbance phosphatase assay; inhibition, % at 13.3 µM; hit rate 1.1% among 290,000; AID 1565; in the data active = inhibition above about 60%
PABP FP inh: PABP-poly(A) binding inhibition; calls only at 35 µM; AID 2014; P11940; PABP-poly(A) RNA binding, fluorescence polarization; hit rate 1% among 290,000;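 note: calls also rest on retests at 20 µM and on dose response follow-up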
eIF4H FP inh: inhibitors of RNA binding by human eIF4H. Q15056. eIF4H fluorescence polarization binding assay. inhibition, % at 35 µM. hit rate 0.94% among 290,000. AID 2012;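 note: calls also rest on retests at 20 µM and on dose response follow-up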
PABP1 MLLE inh: inhibitors of microRNA-mediated deadenylation, human PABP1 MLLE binding | P11940 | GST-MLLE / FITC-PAM2 fluorescence polarization | inhibition, % at 20 µM | hit rate 0.36% among 360,000; in the data active = inhibition above about 35%, passing the limit was not always enough;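 note: plate controls were DMSO wells with GST-MLLE for no effect and wells lacking GST-MLLE protein for full effect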
A3G deaminase: blocks human APOBEC3G single-stranded DNA deamination; recombinant A3G, ssDNA deamination FAM/TAMRA fluorescence; inhibition, % at 20 µM; hit rate 0.28% among 330,000; AID 493012;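 active = inhibition of at least 40% at 20 µM, with no more than 30% in the related APOBEC3A deaminase screen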;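 note: plate controls were DMSO wells with A3G for no effect and wells lacking A3G enzyme for full effect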
A3A deaminase: human APOBEC3A DNA deaminase inhibition; P31941; recombinant A3A, FAM/TAMRA ssDNA deamination fluorescence; inhibition, % at 20 µM; hit rate 0.41% among 330,000;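 active = at least 40% inhibition at 20 µM here, with at most 30% in a related deaminase screen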;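 note: plate controls were A3A with DMSO for no effect and wells lacking A3A enzyme for full effect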
Target sequence (P31941 whole entry, looked up): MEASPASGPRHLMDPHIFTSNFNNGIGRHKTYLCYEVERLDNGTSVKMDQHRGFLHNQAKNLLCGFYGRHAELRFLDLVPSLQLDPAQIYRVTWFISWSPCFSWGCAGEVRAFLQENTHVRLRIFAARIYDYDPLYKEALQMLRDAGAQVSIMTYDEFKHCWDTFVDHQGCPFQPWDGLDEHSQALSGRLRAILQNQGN
APOBEC3A confirm: APOBEC3A (human) deaminase inhibition, confirmed; shares compounds with A3A deaminase; recombinant A3A, ssDNA deaminase UDG fluorescence assay; inhibition, % at 20 µM; hit rate 63% among 1,400; AID 493151;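 active = inhibition reaching a set limit, 80% of the first screen's cutoff, at 20 µM in any replicate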;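 note: plate controls were DMSO wells with A3A for no effect and wells lacking A3A enzyme for full effect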
UDG A3A counter: UDG inhibition in APOBEC3A counter-screen; shares compounds with A3A deaminase; UDG counterscreen, FAM/TAMRA uracil oligo fluorescence; inhibition, % at 20 µM; 1,000 tested, under 10 active; AID 504714
APOBEC3G confirm: confirmation of human APOBEC3G DNA deaminase inhibitors; shares compounds with A3G deaminase; recombinant A3G ssDNA deaminase, UDG/FAM-TAMRA fluorescence; inhibition, % at 20 µM; hit rate 72% among 890; AID 493152;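 active = inhibition reaching a set limit in any replicate at 20 µM, the limit being 80% of the first screen's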
UDG A3G counter: E. coli UDG inhibition in APOBEC3G counter-screen | shares compounds with A3G deaminase | UDG counterscreen, FAM/TAMRA oligo fluorescence | inhibition, % at 20 µM | 710 tested, under 10 active | AID 504715;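 active = compounds giving 40% or more inhibition at 20 µM in any one of the three replicates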;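 note: plate controls were DMSO wells with UDG and oligo for no effect and DMSO wells lacking both for full effect; inhibitors lower the FAM signal released by uracil excision and alkaline cleavage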
Target sequence (P12295 whole entry, looked up): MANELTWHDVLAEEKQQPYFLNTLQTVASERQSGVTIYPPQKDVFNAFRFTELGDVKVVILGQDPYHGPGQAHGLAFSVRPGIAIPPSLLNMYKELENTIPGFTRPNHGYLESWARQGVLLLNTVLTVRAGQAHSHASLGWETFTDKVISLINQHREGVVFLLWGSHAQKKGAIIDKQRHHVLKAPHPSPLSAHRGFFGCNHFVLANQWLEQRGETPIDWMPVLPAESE
* hit, by the source's call; i = inactive; ? = inconclusive; nt = not tested or not shown; + = active, no number. Unless noted, the rule behind the calls is not given here.

SMILES | PHOSPHO1 inh | PABP FP inh | eIF4H FP inh | PABP1 MLLE inh | A3G deaminase | A3A deaminase | APOBEC3A confirm | UDG A3A counter | others
Nc1ccc(CCN2CCN(c3cccc(C(F)(F)F)c3)CC2)cc1 | nt | nt | nt | -2 | -8 | -3 | nt | nt
NS(=O)(=O)c1ccc(-c2ccc(C=C3C(=O)NC(=S)NC3=O)o2)cc1 | -193 | i | 15 | nt | 48* | 8 | nt | nt | APOBEC3G confirm=47*
C[n+]1ccc(-c2ccncc2)cc1 | 92* | nt | nt | -113 | 25 | 74* | 77* | -3
COC(=O)C1=C(c2cccc(C#N)c2)C[C@@H]2CC[C@H]1N2C(=O)NCC1CC1 | nt | nt | nt | 6 | -7 | -4 | nt | nt
COCCNC(=O)c1c(NC(=O)c2ccco2)n(Cc2ccccc2)c2nc3ccccc3nc12 | 19 | i | 18 | 6 | -3 | -2 | nt | nt
CCOC(=O)c1c(C)c(P(=S)(N2CCOCC2)N2CCOCC2)n(C)c1C | 61* | i | -9 | 21 | -3 | -3 | nt | nt
CC/C(=N\N1CCCCCC1)c1c(O)n(-c2ccccc2C)c(=O)[nH]c1=O | 19 | i | 6 | -15 | -1 | 1 | nt | nt
Clc1ccc(CCNCc2ccncc2)c(Cl)c1 | 5 | i | -6 | -8 | -3 | -1 | nt | nt
CCC1C(c2cc(OC)c(OC)c(OC)c2)c2cc3c(cc2OC1N1CCCC1)OCO3 (stereo unspecified) | nt | nt | nt | -11 | nt | nt | nt | nt
CC(C)[N+]12CCC(CC1)C(C(O)(c1ccccc1)c1ccccc1)C2 (stereo unspecified) | 16 | i | -2 | -107 | nt | nt | 63* | nt
COc1ccc2[nH]c(C)c(CCNCc3cc(OC)c4c(c3)OCO4)c2c1 | nt | nt | nt | -1 | -8 | -3 | nt | nt
CCCC[N+]12CCC(CC1)C(C(=O)c1cccs1)C2 (stereo unspecified) | -65 | i | 4 | -117 | 22 | 67* | 78* | 2
CC(=O)O[C@H]1CC[C@@]2(C)C(=CC(=O)C3C2CC[C@@]2(C)C3C[C@H](OC(C)=O)[C@@H]2OC(C)=O)C1 (stereo partly specified) | nt | nt | nt | 7 | -6 | -4 | nt | nt
Cc1ccc2c(c1Cl)NC(C(=O)O)C1CC(Sc3ccccc3[N+](=O)[O-])C(Cl)C21 (stereo unspecified) | -98 | + | 87* | 22 | 25 | 41* | 29 | nt
CC1CCCC(C2(O)C(=O)Nc3ccccc32)C1=O (stereo unspecified) | 34 | i | -9 | -107 | 10 | 68* | 74* | -2
COCCCNC(=O)c1c(NC(=O)c2ccccc2Cl)n(Cc2ccccc2)c2nc3ccccc3nc12 | 18 | i | 42* | -12 | -1 | 1 | nt | nt
O=c1[nH]cnc2nc(-c3ccc(N(CCCl)CCCl)cc3)[nH]c12 | nt | nt | nt | -8 | nt | nt | nt | nt
CN1C(=O)NC(=O)/C(=C\c2ccc([N+](=O)[O-])o2)C1=O | -10 | i | 95 | 12 | 26 | 65* | 54* | nt
COC(=O)CSC1=NP(=S)(SCC(=O)OC)N2CCCC2=C1C#N (stereo unspecified) | 67* | i | 1 | 8 | -3 | -1 | nt | nt
O=c1[nH]c(=S)n(C2CC2)c(O)c1/C=N/Nc1cccc2ccccc12 | -24 | i | 52 | 15 | 55* | 2 | nt | nt | APOBEC3G confirm=2
COc1cc2c(cc1OC)-c1c(OC)c(OC)cc3c1[C@H](C2)[N+](C)(C)CC3 | 33 | i | -6 | -129 | 23 | 83* | 71* | -1
Cc1cc(O)c(CN2CCN(c3ccccc3)CC2)cc1C | 18 | i | -8 | -13 | 6 | 4 | nt | nt
COc1ccc2c(c1)c(C(=O)C(C)N1CCCCC1)c(C)n2C (stereo unspecified) | -3 | i | -2 | -11 | -6 | -9 | nt | nt
Cc1ccc(C(O)(c2ccc(C)c(C)c2)C2CN3CCC2CC3)cc1C (stereo unspecified) | 38 | i | -7 | 12 | -5 | -1 | nt | nt
Cn1c(NN=O)nc2ccccc21 | 15 | i | 3 | 3 | 59* | 2 | nt | nt | APOBEC3G confirm=28*;UDG A3G counter=-1
SMILES | PHOSPHO1 inh | PABP FP inh | eIF4H FP inh | PABP1 MLLE inh | A3G deaminase | A3A deaminase | APOBEC3A confirm | UDG A3A counter | others
CC(=O)NN1C(=O)c2ccccc2NC1c1cccnc1 (stereo unspecified) | -5 | i | -1 | -2 | 54* | 5 | nt | nt | APOBEC3G confirm=-1
O=C(NCCCn1ccnc1)C(Cl)(Cl)Cl | 42 | i | -10 | -9 | 44* | 4 | nt | nt | APOBEC3G confirm=-1
CO[C@H]1CC=C2CCN3CCC4=C(CC(=O)OC4)[C@]23C1 | nt | nt | nt | 8 | -2 | 7 | nt | nt
COc1ccc(C(C)=O)cc1CN1CC=C(c2ccccc2)CC1 | 6 | i | 14 | -98 | 5 | 56* | 33* | -2
O=c1[nH]c(=O)n(CCC2=CCCCC2)c(O)c1/C=N/Nc1cccc2ccccc12 | -25 | + | ? | 3 | 42* | 2 | nt | nt | APOBEC3G confirm=27
C[N+]1(C)CCN(c2ccccc2)CC1 | 18 | i | 12 | -122 | 27 | 73* | 78* | 0
CCN(CC)P(=O)(c1n(CC)cc[n+]1CC)N(CC)CC | -79 | i | -4 | -108 | 28 | 86* | 73* | -2
O=C1NC(=O)C(=Cc2ccc(-c3cc(Cl)ccc3[N+](=O)[O-])o2)C(=O)N1 | -75 | i | 38 | -1 | nt | nt | nt | nt
Cn1ncnc2c(=O)n(C)c(=O)nc1-2 | 79* | i | -4 | -2 | -4 | -2 | nt | nt
CSc1nc(N)c(N=Nc2ccc([As](=O)(O)O)cc2)c(=O)[nH]1 | -52 | i | 25 | 23 | 2 | 3 | nt | nt
CN1C2CCC1CC(OC(=O)c1ccc(Cl)cc1)C2 (stereo unspecified) | 9 | i | -9 | -2 | -7 | -5 | nt | nt
CCOP(=O)(OCC)C1(O)C(=O)Nc2ccccc21 (stereo unspecified) | -5 | i | -8 | -9 | -4 | 3 | nt | nt
CCC(CO)(C(=O)OC1C[N+]2(C)CCC1CC2)c1ccccc1 (stereo unspecified) | -10 | i | 15 | -35 | 11 | 56* | 70* | -2
Cc1ccc(N=Cc2c(O)n(-c3ccc(C)cc3)c(=O)[nH]c2=O)cc1 | nt | nt | nt | 2 | -9 | -2 | nt | nt
CCC(C)n1c(O)c(/C=N/Nc2ccccc2)c(=O)[nH]c1=S (stereo unspecified) | -7 | i | -11 | 7 | 49* | 1 | nt | nt | APOBEC3G confirm=9
CCOC(=O)[C@@H]1[C@H]2COc3ccc(Br)cc3[C@H]2N2C(=O)N(c3cccc(C)c3)C(=O)[C@]12C | nt | nt | nt | 5 | -8 | -6 | nt | nt
